# Bioassay records from PubChem BioAssay.
# S16 viability – Cell viability qHTS assay in S16 Pmp22-F2sN cells; Potency, µM (doses to about 57.5 µM), usual class: cytotoxic; S16 Pmp22-F2sN Schwann cells viability, CellTiter-Glo, 24 h; AID 1508642, 2021; actives 0.48% (n = 43,000); note: nearly all actives have a fitted effect of over 65% in size
#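 Rat S16 Schwann reporter line, 24 h treatment with library compounds delivered at 23 nL per well. Cell viability by CellTiter-Glo luminescence.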
# p53null 39C tox – qHTS Screen for Compounds that Selectively Target Cancer Cells with p53 Mutations: Cytotoxicity of p53 Null Cells at the Nonpermissive Temperature | H1299 p53-null (neo) cells, 39C, ATPlite viability, 24 h | Potency, µM (doses to about 46.1 µM), hits mostly cytotoxic | actives 0.97% (n = 55,000) | AID 904, 2007; note: nearly all actives have a fitted effect of over 50% in size
#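 Cells seeded at 600/well, 37C overnight. Compound added (up to 46 uM), plates shifted to 39C for 24 hr. ATPlite added, luminescence read after 20 min at room temperature.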
# SKOV3 invasion – Primary qHTS assay for Inhibitors of ovarian cancer metastasis using an organotypic tumor microenvironment (TME) model; SKOV3ip1-GFP adhesion/invasion on 3D omental model, fluorescence; actives 0.1% (n = 46,000); Potency, µM (doses to about 45.8 µM), usual class: inhibitors; AID 1963576, 2024; note: nearly all actives have a fitted effect of over 65% in size
#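 Adhesion/invasion was scored as fixed GFP-labeled SKOV3ip1 cell counts (488/509 nm), normalized to DMSO and tomatine controls. Cancer cells in serum-free medium, with four compound doses (0.36-46 umol/L), sat 2 hr at RT then 16 hr at 37 C on a 48 hr fibroblast/mesothelial/ECM culture.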
# mTORC1 inh – Acumen qHTS Assay for Inhibitors of the mTORC1 Signaling Pathway in MEF (Tsc2-/-, p53-/-) Cells: Sytravon | Potency, µM (highest dose often 38.3 µM), usual class: inhibitors | actives 0.78% (n = 44,000) | Tsc2-/- p53-/- MEF, phospho-rpS6 immunofluorescence/PI, 24 h; note: nearly all actives have a fitted effect of over 50% in size
#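 Readout is phospho-S6 Alexa 488 signal normalized to PI per well, reported as % active cells with thresholds set from rapamycin (7.5 nM) and DMSO controls. Cells: Tsc2-/-, p53-/- MEFs, 24 hrs compound at 37 C; PI cell number serves as viability.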
# PMP22 txn prim – Cell-based coincidence reporter assay to measure PMP22 gene transcription in S16 Pmp22-F2sN cells - Primary screen; S16 Pmp22-F2sN Schwann cells (luciferase reporters placed in the Pmp22 gene), FLuc/NLuc coincidence luminescence, 24 h; Potency, µM (top dose mostly 57.5 µM), usual class: inhibitors; actives 2% (n = 43,000); active = clear falling dose curves in both reporters; inconclusive = both reporters move, but less clearly or upward; inactive = either reporter flat; the % is the NLuc reporter signal
#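 S16(c9) Schwann cells with FLuc/NLuc coincidence reporter in the Pmp22 3' UTR; compounds pin-transferred, 24 h at 37C. Dual-luciferase read: FLuc first, then NLuc after Stop&Glo, each 10 min at room temperature.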
# p53null 32C kill – qHTS Screen for Compounds that Selectively Target Cancer Cells with p53 Mutations: Cytotoxicity of p53 Null Cells at the Permissive Temperature | Potency, µM (titrated, usually from 46.1 µM), actives largely listed as cytotoxic | H1299-neo p53 null cells, ATP luminescence, 24 h, 32C | actives 0.62% (n = 55,000); note: nearly all actives have a fitted effect of over 55% in size
#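 H1299-neo (p53 null) cells, 600/well, treated 24 h at 32C with compound up to 46 uM; ATPlite luminescence viability, normalized to DMSO and 100 uM tamoxifen; AC50 by Hill fit.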
# Hits are given with their value; n = inactive; u = inconclusive; x = no result shown; [ ] = another dose, or the depositor's remark. Compounds with a hit are over-represented: about 3% of the library has one in this group of screens. Unless noted, calls come from the whole dose curve; as a rule, active = well fitted curve in the direction sought with a large enough effect; inconclusive = small, poorly fitted or top-dose-only effect, or another doubt; inactive = no such curve, though single readings can be large; an effect the other way counts as inactive or inconclusive.
SMILES,S16 viability,p53null 39C tox,SKOV3 invasion,mTORC1 inh,PMP22 txn prim,p53null 32C kill
N#CC[C@H](C1CCCC1)n1cc(-c2ncnc3[nH]ccc23)cn1,x,x,n,x,x,x
CC(C)c1ccc(OC(=O)c2cc(-c3ccc4c(c3)OCCO4)on2)cc1,n,32µM,n,n,n,13µM
COc1ccc(-n2c(/C=C/c3ccccc3F)nc3cc(OC)c(OC)cc3c2=O)cc1Cl,10µM,n,n,n,n,n
CCc1c(C)sc2c1CCN(Cc1ccccc1F)C2c1ccccc1 (configuration not stated),8.91µM,n,n,n,3.4µM,n
COc1cc(F)c(C(C)C)cc1-c1ccc(C(F)(F)F)cc1CN1C(=O)O[C@H](c2cc(C(F)(F)F)cc(C(F)(F)F)c2)[C@@H]1C,x,x,n,x,x,x
Cc1ccc(-c2cc(-c3ccccc3)no2)c(O)c1,x,x,x,x,x,7.9µM
CC1=Nc2cc(C(=O)NCCc3ccc(Cl)cc3)ccc2Sc2ccc(C)cc21,u,n,n,n,9.5µM,n
C#CCN(C)CC1=Cc2ccccc2Oc2ccccc21,x,x,n,x,x,x
CCCN1C(C(=O)c2ccccc2)=C(OC(=O)COc2ccc(C)cc2)c2ccccc2S1(=O)=O,n,32µM,n,n,u,n
COc1ccc(Nc2c3c(nc4ccc(NC(=O)/C=C/c5cccc(OC)c5OC)cc24)CCCC3)cc1OC,u,3.16µM,5.01µM,3.69µM,u,10µM
CCOc1ccc(-c2nnc(-c3ccccc3)o2)cc1,x,13µM,x,x,x,u
CCOC(=O)N1CCN([N+]([O-])=NOc2cc(ON=[N+]([O-])N3CCN(C(=O)OCC)CC3)c([N+](=O)[O-])cc2[N+](=O)[O-])CC1,x,x,n,x,x,x
Cc1cccc(C)c1OCCCn1c(CCNC(=O)C2CCCCC2)nc2ccccc21,n,16µM,n,n,u,n
Cc1ccccc1Cn1c(CN2CCC(C(=O)NCCN(C)C)CC2)cc2ccccc21,u,n,u,7.4µM,u,n
CCCCNC(=O)c1ccc2c(c1)N=C(CC)c1ccccc1S2,u,u,n,u,12µM,n
O=C(NC1CCCCC1)c1ccc(Cn2c(SCc3ccccc3F)nc3cccnc32)cc1,u,n,n,n,n,n
Cc1ccc(-n2ncc3c(N4CCCCCC4)ncnc32)cc1,n,n,n,n,u,3.2µM
COc1ccc(S(=O)(=O)NCC(c2cccs2)S(=O)(=O)c2ccc(C)cc2)cc1F (configuration not stated),u,n,n,n,u,n
c1ccc2c(-c3cnn4cc(-c5ccc(N6CCNCC6)cc5)cnc34)ccnc2c1,x,x,23µM,x,x,x
Cc1cccc(Cn2nnc3c(=O)[nH]c(C4CCCN(C(=O)c5ccc(C(C)(C)C)cc5)C4)nc32)c1 (configuration not stated),u,20µM,u,n,n,u
Cc1ccccc1Nc1c(-c2ccc(N3CCOCC3)cc2)nc2ccc(Cl)cn12,n,12.6µM,n,n,n,u
CCc1ccc(S(=O)(=O)N(C(=O)c2ccncc2)c2ccc3oc(C)c(C(=O)OC)c3c2)cc1,u,n,n,u,u,n
Cc1ccc(CSc2nc3ccncc3n2Cc2nc(-c3ccccc3C)oc2C)cc1,u,6.3µM,n,n,u,7.9µM
COc1ccc(-n2ncc3c(NC(C)(C)CO)ncnc32)cc1,n,u,n,n,n,13µM
Cc1nc(N)sc1-c1ccnc(Nc2ccc(N3CCOCC3)cc2)n1,x,x,n,x,x,x
SMILES,S16 viability,p53null 39C tox,SKOV3 invasion,mTORC1 inh,PMP22 txn prim,p53null 32C kill
CCCN(CCC)CCCNC(=O)c1cc2c(-c3ccc(Cl)cc3)nn(C)c2s1,u,16µM,u,13µM,u,n
Cc1cc(=O)n2nc(N3CCC(C(=O)Nc4ccc(Br)c(C)c4)CC3)sc2n1,n,n,n,n,15µM,n
CCN(CC)c1cc(C)c2cc(NC(=O)/C=C/c3cc(OC)c(OC)c(OC)c3)ccc2n1,u,22µM,u,18µM,u,u
CCC(CO)Nc1ncnc2c1cnn2-c1ccc(C)cc1 (configuration not stated),n,n,n,n,u,16µM
Cc1ccc(S(=O)(=O)C(CNS(=O)(=O)c2cc(F)ccc2F)c2cccs2)cc1 (configuration not stated),20µM,u,n,n,u,n
Cc1ccc(-n2ncc3c(NC(C)c4ccccc4)ncnc32)cc1 (configuration not stated),n,n,n,n,n,u
CCn1cc(C(=O)NCCc2ccc(C)cc2)c(=O)c2cc(S(=O)(=O)N3CCCCC3)ccc21,n,n,n,n,n,n
Cc1ccc(S(=O)(=O)Nc2cc(Cl)ccc2C(=O)Nc2nc(-c3ccccc3)cs2)cc1,x,x,n,x,x,x
O=C(NCc1cccs1)c1ccc(CSc2nc3cccnc3n2Cc2ccccc2)cc1,u,n,n,n,n,n
Cc1ccc(NC(=O)c2ccccc2O)cc1,x,10µM,x,x,x,13µM
N#Cc1c(O)c2c(-c3ccc(-c4ccccc4O)cc3)csc2[nH]c1=O,x,x,n,x,x,x
CC(C)OCc1cc(CN2CCN(c3cccc(C(F)(F)F)c3)CC2)c(O)c2ncccc12,u,0.5µM,n,u,6.5µM,u
CCOc1ccc(-c2nc3ccccc3c(=O)o2)cc1,n,6.3µM,n,n,n,4µM
CC(C=CC(=O)NO)=C[C@@H](C)C(=O)c1ccc(N(C)C)cc1,x,x,n,x,x,x
COC(=O)CN(c1ccccc1)S(=O)(=O)c1ccc(F)cc1,x,n,x,x,x,n
O=C(CCCn1ccc2cc(S(=O)(=O)N3CCCC3)ccc21)NCc1ccc(Cl)cc1,u,u,n,7.36µM,u,n
C[C@]12CC[C@@H]3c4ccc(O)cc4CC[C@H]3[C@H]1C[C@@H](O)[C@H]2O,x,x,n,x,x,x
COc1ccc(-n2nc(C(N)=O)c3c2C(=O)N(c2ccc(N4CCCCC4=O)cc2)CC3)cc1,x,x,n,x,x,x
